# The other results are listed elsewhere or left out. Calls of active or inactive are those of the source. No rule for the calls is given here.
# Experiment: TO-PRO-1 dye complex inhibitors on d(CAG) DNA, dose response, counter-screen, biochemical, fluorescence, late stage (AID 720649)
# Details: d(CAG) DNA duplex TO-PRO-1 dye displacement
compound,measurement,value
Cc1noc(NS(=O)(=O)c2ccc(NC(=O)c3oc4ccc(F)cc4c3C)cc2)c1C,IC50,4.19 µM (active)

# From PubChem BioAssay AID720649 (The Scripps Research Institute Molecular Screening Center, 2013)
